Source: paper PMC7862700, “An all-to-all approach to the identification of sequence-specific readers for epigenetic DNA modifications on cytosine”

Columns and labels:
Experiment in all cases: DAPPL (digital affinity profiling via proximity ligation, sequencing); 10 mM Tris-HCl pH 7.5, 50 mM NaCl, 1 mM DTT, 4% glycerol, room temperature, 30 min; GST-TFs on glutathione beads, 16-mer random dsDNA library, 0.1% formaldehyde crosslink after washing; high values mean tight binding
FLI1 = molecular target: T1, FLI1 (Homo sapiens, UniProt Q01543 1-452); conditions: protein: recombinant; tags: N-terminal GST; dsDNA, one strand shown
T1 sequence: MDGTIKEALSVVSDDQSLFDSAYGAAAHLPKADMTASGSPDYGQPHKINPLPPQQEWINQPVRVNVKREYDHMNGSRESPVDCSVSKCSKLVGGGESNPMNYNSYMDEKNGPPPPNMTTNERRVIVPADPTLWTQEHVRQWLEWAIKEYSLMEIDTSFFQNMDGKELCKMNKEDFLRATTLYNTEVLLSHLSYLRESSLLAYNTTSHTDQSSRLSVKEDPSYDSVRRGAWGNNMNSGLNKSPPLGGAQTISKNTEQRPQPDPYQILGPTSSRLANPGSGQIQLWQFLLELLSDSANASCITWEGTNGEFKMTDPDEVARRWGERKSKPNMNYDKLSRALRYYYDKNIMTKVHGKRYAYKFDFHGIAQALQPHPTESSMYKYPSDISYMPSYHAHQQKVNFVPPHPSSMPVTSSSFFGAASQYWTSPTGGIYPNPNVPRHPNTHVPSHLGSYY
Method in brief: (§1)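 In yeast, human transcription factors were expressed with a GST fusion, then pulled down on glutathione beads and given DNA barcodes. Pooled with a tag-only sample, they were exposed to 200 nmole of a 16-mer random double-stranded DNA library (Tris/NaCl/DTT/glycerol buffer, room temperature, 30 min), washed, crosslinked with 0.1% formaldehyde, proximity-ligated using BsaI/T4 ligase for 1 h at 37 °C, PCR-amplified and read on an Illumina NextSeq500. Each hexamer's frequency of reads for a factor, divided by the matching frequency for the tag-only sample, gives the binding signal.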

ELK1 = molecular target: T2, ELK1 (Homo sapiens, UniProt P19419 1-428); conditions: protein: recombinant; tags: N-terminal GST; dsDNA, one strand shown
T2 sequence: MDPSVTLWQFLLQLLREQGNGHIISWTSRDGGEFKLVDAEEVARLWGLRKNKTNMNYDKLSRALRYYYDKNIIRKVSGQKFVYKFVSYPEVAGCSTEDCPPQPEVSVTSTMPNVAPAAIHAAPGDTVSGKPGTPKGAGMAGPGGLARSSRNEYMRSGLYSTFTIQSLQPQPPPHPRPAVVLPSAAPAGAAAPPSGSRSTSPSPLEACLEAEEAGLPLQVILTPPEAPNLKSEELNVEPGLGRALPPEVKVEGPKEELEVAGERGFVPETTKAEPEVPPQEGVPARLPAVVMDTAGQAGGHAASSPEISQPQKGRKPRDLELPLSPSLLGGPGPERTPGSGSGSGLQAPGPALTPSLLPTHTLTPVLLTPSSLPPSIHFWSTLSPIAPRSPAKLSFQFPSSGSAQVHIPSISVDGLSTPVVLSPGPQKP
Method in brief: as §1

GABPA = molecular target: T3, GABPA (Homo sapiens, UniProt Q06546 1-454); conditions: protein: recombinant; tags: N-terminal GST; dsDNA, one strand shown
T3 sequence: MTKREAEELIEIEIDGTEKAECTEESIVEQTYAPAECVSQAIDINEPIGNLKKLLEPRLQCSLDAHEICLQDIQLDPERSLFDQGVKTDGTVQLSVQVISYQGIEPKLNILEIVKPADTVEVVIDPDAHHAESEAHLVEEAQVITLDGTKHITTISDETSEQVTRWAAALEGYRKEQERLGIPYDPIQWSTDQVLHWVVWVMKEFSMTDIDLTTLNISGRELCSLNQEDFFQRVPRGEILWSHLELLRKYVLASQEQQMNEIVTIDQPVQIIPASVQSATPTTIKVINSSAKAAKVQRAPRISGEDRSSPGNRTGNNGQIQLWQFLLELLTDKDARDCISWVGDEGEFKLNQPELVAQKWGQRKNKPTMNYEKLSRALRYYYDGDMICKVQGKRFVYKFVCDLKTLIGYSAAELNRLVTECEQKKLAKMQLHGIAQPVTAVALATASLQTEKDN
Method in brief: as §1

ERG = molecular target: T4, ERG (Homo sapiens, UniProt P11308 1-479); conditions: protein: recombinant; tags: N-terminal GST; dsDNA, one strand shown
T4 sequence: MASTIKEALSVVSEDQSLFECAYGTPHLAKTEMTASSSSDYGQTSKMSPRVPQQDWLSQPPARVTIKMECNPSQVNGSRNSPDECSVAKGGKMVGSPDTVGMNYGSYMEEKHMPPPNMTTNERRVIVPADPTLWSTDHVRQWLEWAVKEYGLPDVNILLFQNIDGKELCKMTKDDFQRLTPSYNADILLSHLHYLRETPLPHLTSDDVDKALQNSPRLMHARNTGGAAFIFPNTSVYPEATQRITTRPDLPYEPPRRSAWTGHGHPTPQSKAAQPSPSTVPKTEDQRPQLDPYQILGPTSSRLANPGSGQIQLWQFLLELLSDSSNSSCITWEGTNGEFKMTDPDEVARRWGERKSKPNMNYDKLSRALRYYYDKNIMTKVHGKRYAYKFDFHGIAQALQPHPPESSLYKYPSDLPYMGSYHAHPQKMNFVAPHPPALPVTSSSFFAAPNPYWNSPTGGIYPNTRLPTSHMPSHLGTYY
Method in brief: as §1

ELF1 = ELF1 (Homo sapiens, UniProt P32519 1-619); conditions: protein: recombinant; tags: N-terminal GST; dsDNA, one strand shown
ELF1, sequence (P32519 whole entry): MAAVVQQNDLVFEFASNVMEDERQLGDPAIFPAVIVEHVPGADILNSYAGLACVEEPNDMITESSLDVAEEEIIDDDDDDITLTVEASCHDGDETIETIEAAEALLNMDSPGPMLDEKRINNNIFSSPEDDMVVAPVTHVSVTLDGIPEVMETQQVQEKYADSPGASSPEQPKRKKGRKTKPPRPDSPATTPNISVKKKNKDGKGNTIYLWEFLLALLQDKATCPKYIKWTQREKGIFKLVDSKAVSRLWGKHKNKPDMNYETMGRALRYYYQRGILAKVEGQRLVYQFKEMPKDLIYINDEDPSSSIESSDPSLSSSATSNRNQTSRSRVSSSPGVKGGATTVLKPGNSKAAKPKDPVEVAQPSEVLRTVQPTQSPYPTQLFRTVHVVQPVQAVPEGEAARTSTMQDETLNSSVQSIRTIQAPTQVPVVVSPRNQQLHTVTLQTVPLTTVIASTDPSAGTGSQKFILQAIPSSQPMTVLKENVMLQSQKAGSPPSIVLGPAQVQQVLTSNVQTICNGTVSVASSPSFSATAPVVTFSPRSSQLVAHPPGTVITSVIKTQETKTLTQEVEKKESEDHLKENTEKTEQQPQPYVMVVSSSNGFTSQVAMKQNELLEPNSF
Method in brief: as §1

EHF = molecular target: T5, EHF (Homo sapiens, UniProt Q9NZC4 1-300); conditions: protein: recombinant; tags: N-terminal GST; dsDNA, one strand shown
T5 sequence: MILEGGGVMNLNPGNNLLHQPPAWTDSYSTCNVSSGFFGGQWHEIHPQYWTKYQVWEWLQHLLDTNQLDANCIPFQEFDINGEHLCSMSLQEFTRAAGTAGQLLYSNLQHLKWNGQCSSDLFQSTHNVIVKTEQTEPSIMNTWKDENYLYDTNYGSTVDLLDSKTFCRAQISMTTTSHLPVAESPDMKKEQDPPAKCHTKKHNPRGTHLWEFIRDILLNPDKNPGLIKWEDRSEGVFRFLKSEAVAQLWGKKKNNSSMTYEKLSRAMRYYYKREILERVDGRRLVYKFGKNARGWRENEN
Method in brief: as §1

SPI1 = SPI1 (Homo sapiens, UniProt P17947 1-270); conditions: protein: recombinant; tags: N-terminal GST; dsDNA, one strand shown
Method in brief: as §1

SPIB = SPIB (Homo sapiens, UniProt Q01892 1-262); conditions: protein: recombinant; tags: N-terminal GST; dsDNA, one strand shown
SPIB, sequence (Q01892 whole entry): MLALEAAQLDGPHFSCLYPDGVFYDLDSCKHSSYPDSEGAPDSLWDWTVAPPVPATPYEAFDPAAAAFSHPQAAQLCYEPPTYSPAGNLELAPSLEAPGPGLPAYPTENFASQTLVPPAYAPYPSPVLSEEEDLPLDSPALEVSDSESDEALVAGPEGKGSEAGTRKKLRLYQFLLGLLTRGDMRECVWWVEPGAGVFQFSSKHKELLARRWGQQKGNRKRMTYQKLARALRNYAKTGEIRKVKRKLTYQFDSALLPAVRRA
Method in brief: as §1

ELK3 = molecular target: T6, ELK3 (Homo sapiens, UniProt P41970 1-407); conditions: protein: recombinant; tags: N-terminal GST; dsDNA, one strand shown
T6 sequence: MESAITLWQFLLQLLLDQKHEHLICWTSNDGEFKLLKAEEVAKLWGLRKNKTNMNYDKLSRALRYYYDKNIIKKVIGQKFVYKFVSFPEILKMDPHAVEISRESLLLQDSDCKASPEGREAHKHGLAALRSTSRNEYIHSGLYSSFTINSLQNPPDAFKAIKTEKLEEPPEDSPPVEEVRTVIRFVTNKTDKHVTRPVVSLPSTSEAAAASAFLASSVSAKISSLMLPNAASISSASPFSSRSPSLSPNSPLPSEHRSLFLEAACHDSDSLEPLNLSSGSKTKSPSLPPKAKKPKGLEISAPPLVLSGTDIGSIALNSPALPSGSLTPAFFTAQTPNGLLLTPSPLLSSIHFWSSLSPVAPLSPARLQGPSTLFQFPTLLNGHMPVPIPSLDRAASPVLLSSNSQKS
Method in brief: as §1

FEV = molecular target: T7, FEV (Homo sapiens, UniProt Q99581 1-238); conditions: protein: recombinant; tags: N-terminal GST; dsDNA, one strand shown
T7 sequence: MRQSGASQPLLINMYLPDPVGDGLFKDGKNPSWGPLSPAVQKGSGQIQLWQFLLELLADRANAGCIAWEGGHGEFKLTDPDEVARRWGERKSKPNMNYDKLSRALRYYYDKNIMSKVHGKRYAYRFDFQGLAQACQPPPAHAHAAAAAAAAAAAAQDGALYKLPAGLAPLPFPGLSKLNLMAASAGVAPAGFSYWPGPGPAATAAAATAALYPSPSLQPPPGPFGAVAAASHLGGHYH
Method in brief: as §1

ETV5 = ETV5 (Homo sapiens, UniProt P41161 1-510); conditions: protein: recombinant; tags: N-terminal GST; dsDNA, one strand shown
ETV5, sequence (P41161 whole entry): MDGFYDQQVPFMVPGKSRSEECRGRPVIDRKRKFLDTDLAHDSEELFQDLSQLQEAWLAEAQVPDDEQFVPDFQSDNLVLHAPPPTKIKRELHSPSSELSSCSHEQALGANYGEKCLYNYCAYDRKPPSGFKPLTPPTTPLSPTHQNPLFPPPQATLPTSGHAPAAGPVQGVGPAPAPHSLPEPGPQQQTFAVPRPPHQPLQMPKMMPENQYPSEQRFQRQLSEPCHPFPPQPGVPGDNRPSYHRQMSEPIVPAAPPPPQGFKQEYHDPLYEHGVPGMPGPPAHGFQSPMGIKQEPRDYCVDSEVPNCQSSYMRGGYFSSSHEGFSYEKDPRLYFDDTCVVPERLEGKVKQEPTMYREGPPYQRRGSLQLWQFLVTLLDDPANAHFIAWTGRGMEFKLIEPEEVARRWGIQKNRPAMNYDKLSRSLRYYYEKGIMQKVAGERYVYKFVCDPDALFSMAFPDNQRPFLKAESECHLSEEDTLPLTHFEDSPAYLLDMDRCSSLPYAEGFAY
Method in brief: as §1

HSF1 = HSF1 (Homo sapiens, UniProt Q00613 1-529); conditions: protein: recombinant; tags: N-terminal GST; chain copies: 3; dsDNA, one strand shown
HSF1, sequence (Q00613 whole entry): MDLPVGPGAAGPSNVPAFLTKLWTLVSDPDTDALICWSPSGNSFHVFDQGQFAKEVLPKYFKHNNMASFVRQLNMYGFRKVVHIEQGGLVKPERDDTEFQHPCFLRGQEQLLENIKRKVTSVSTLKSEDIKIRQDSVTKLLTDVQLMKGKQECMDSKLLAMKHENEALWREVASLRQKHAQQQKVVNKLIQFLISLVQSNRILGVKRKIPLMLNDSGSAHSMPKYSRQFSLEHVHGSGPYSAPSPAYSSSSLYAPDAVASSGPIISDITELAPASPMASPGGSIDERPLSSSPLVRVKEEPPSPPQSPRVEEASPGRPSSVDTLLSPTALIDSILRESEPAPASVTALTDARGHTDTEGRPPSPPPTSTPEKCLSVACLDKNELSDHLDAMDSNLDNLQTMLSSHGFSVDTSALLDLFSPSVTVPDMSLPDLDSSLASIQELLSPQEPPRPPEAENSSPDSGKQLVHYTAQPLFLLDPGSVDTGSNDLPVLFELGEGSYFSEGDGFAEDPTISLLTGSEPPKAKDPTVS
Method in brief: as §1

SPIC = molecular target: T8, SPIC (Homo sapiens, UniProt Q8N5J4 1-248); conditions: protein: recombinant; tags: N-terminal GST; dsDNA, one strand shown
T8 sequence: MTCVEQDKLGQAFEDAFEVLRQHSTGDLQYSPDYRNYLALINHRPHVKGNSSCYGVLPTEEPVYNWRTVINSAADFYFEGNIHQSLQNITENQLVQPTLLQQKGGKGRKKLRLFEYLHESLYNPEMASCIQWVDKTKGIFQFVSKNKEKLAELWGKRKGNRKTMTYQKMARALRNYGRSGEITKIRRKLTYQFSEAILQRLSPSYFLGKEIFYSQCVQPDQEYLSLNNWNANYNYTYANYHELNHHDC
Method in brief: as §1

ELF4 = ELF4 (Homo sapiens, UniProt Q99607 1-663); conditions: protein: recombinant; tags: N-terminal GST; dsDNA, one strand shown
ELF4, sequence (Q99607 whole entry): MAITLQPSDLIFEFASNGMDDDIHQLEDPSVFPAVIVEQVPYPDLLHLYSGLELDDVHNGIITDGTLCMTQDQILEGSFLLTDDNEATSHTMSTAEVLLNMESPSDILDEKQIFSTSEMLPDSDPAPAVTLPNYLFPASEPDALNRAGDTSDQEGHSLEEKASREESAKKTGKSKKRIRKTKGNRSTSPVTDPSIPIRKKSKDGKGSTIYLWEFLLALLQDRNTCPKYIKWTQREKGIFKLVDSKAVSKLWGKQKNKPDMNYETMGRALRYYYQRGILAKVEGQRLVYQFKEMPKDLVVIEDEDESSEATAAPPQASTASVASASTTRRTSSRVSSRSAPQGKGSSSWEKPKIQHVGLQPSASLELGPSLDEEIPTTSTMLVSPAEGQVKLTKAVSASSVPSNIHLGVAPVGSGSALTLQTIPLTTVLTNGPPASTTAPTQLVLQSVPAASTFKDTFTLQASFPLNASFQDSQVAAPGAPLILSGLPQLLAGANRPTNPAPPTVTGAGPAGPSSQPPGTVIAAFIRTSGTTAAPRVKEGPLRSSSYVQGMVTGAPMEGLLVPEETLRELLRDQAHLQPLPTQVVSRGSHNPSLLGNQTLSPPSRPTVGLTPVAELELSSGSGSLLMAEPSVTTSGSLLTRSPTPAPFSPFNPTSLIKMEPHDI
Method in brief: as §1

ELK4 = molecular target: T9, ELK4 (Homo sapiens, UniProt P28324-2 1-405); conditions: protein: recombinant; tags: N-terminal GST; dsDNA, one strand shown
T9 sequence: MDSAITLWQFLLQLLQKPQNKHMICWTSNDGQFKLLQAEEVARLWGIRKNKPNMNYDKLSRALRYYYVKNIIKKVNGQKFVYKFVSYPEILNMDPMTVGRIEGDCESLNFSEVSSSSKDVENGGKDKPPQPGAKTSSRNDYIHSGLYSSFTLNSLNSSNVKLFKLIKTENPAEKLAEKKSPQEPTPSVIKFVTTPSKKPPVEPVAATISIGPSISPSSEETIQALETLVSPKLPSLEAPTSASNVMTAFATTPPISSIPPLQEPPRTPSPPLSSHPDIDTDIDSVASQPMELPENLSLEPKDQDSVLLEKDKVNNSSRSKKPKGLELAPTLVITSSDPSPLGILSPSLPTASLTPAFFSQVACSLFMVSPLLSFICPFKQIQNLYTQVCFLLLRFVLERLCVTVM
Method in brief: as §1

ETV2 = molecular target: T10, ETV2 (Homo sapiens, UniProt O00321 1-342); conditions: protein: recombinant; tags: N-terminal GST; dsDNA, one strand shown
T10 sequence: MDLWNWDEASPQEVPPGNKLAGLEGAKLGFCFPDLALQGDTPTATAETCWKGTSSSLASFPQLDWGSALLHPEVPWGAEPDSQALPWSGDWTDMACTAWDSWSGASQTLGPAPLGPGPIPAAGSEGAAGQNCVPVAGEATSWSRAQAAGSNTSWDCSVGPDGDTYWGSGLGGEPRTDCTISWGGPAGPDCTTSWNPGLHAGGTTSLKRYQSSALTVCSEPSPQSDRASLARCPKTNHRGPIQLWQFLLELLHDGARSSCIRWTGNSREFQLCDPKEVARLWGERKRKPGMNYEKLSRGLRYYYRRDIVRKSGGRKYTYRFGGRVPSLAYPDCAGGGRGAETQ
Method in brief: as §1

ELF3 = molecular target: T11, ELF3 (Homo sapiens, UniProt P78545 1-371); conditions: protein: recombinant; tags: N-terminal GST; dsDNA, one strand shown
T11 sequence: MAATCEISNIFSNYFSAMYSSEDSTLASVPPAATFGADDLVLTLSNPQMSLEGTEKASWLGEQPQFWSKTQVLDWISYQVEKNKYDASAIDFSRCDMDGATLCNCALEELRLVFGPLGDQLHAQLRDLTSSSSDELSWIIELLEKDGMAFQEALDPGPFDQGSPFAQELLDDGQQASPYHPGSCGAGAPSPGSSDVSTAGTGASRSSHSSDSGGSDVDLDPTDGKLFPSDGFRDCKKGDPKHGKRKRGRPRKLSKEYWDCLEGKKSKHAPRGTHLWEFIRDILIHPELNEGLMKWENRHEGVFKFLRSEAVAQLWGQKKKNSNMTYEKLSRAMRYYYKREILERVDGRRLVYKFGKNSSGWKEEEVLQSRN
Method in brief: as §1

CRX = CRX (Homo sapiens, UniProt O43186 1-299); conditions: protein: recombinant; tags: N-terminal GST; dsDNA, one strand shown
CRX, sequence (O43186 whole entry): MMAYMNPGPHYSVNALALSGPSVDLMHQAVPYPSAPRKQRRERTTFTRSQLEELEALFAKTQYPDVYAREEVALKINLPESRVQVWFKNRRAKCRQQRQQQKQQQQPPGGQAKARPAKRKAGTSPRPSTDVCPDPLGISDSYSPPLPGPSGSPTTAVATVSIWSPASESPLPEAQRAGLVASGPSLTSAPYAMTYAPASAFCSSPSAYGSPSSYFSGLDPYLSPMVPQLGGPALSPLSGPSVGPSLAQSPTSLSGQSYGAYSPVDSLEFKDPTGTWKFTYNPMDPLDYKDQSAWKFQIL
Method in brief: as §1

ETV1 = ETV1 (Homo sapiens, UniProt P50549 1-477); conditions: protein: recombinant; tags: N-terminal GST; dsDNA, one strand shown
ETV1, sequence (P50549 whole entry): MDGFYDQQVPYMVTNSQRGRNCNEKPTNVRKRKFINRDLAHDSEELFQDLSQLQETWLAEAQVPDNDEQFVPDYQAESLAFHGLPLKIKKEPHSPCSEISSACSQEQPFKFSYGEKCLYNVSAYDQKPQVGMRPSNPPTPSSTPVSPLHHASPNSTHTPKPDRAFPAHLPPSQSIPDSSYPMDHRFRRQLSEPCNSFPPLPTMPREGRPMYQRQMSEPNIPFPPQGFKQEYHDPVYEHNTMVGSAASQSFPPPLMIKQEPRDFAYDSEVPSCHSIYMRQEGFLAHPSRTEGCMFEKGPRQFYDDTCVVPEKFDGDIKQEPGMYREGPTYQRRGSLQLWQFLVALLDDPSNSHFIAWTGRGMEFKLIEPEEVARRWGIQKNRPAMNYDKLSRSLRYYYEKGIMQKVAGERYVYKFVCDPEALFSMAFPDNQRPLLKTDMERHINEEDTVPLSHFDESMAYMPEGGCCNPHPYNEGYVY
Method in brief: as §1

CTGCTC was tested, and the binding signal (FLI1) was 1.32 fold enrichment (6-mer frequency, TF over GST control), the binding signal (ELK1) was 1.37 fold enrichment (6-mer frequency, TF over GST control) and the binding signal (GABPA) was 1.18 fold enrichment (6-mer frequency, TF over GST control). The binding signal (ERG) was 1.28 fold enrichment (6-mer frequency, TF over GST control), the binding signal (ELF1) was 1.34 fold enrichment (6-mer frequency, TF over GST control) and the binding signal (EHF) was 1.27 fold enrichment (6-mer frequency, TF over GST control). For the same sequence, the binding signal (SPI1) was 1.29 fold enrichment (6-mer frequency, TF over GST control), the binding signal (SPIB) was 1.39 fold enrichment (6-mer frequency, TF over GST control) and the binding signal (ELK3) was 1.3 fold enrichment (6-mer frequency, TF over GST control). For the same sequence, the binding signal (FEV) was 1.31 fold enrichment (6-mer frequency, TF over GST control), the binding signal (ETV5) was 1.26 fold enrichment (6-mer frequency, TF over GST control) and the binding signal (HSF1) was 1.17 fold enrichment (6-mer frequency, TF over GST control). The binding signal (SPIC) was 1.39 fold enrichment (6-mer frequency, TF over GST control), the binding signal (ELF4) was 1.29 fold enrichment (6-mer frequency, TF over GST control) and the binding signal (ELK4) was 1.45 fold enrichment (6-mer frequency, TF over GST control). The binding signal (ETV2) was 1.35 fold enrichment (6-mer frequency, TF over GST control), the binding signal (ELF3) was 1.18 fold enrichment (6-mer frequency, TF over GST control) and the binding signal (CRX) was 1.22 fold enrichment (6-mer frequency, TF over GST control). For the same sequence, the binding signal (ETV1) was 1.21 fold enrichment (6-mer frequency, TF over GST control).
